# Most compounds without a hit are left out; they make up all but 1.5% or so of the library.
# HDAC3 inhib – human HDAC3 inhibition; O15379; recombinant HDAC3, fluorogenic peptide/trypsin coupled, fluorescence; inhibition, % at 8.3 µM; 320,000 compounds, 0.15% hits; AID 2718; in the data active means inhibition above about 26%, passing the limit was not always enough; inconclusive means no clear call, values can overlap the other calls
# GASC-1 inh – human JMJD2C demethylase inhibition; GST-JMJD2C(1-420) H3K9me3 demethylation, DELFIA europium; Q9H3R0; inhibition, % at 2.35 µM; AID 2099; 330,000 compounds, 0.069% hits;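 active means more than half of a compound's replicate wells show inhibition beyond 50%, single wells judged on their own value; inconclusive means some, but no more than half, of replicates pass 50% inhibition; inactive means no replicate passes 50% inhibition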;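 further: signal counts dimethyl H3K9 product captured on neutravidin plate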
# Target sequence (Q9H3R0 1-420 limits assumed): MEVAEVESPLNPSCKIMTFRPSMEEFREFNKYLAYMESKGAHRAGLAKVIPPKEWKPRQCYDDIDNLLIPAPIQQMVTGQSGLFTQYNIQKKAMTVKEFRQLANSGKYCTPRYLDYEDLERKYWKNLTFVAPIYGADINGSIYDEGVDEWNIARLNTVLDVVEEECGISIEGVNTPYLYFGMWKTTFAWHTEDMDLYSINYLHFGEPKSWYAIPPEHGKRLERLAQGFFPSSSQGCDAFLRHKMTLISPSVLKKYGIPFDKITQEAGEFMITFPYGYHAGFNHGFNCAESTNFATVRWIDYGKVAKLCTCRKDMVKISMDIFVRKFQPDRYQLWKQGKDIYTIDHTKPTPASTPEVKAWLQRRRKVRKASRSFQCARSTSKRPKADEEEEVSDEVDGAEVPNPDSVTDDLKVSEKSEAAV
# NALP3 yeast inh – blocks the NALP3 inflammasome reconstituted in yeast | Yeast reconstituted NLRP3/ASC/caspase-1, beta-gal luminescence, 24 h | inhibition, % at 10 µM | 330,000 compounds, 0.39% hits | AID 2825;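 active means inhibition of 50% or more; inactive means inhibition below 50%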
# NALP1 inh – blocks the NALP1 inflammasome reconstituted in yeast. S. cerevisiae NALP1/ASC/caspase-1 growth, X-gal OD620, 72 h. inhibition, % at 10 µM. 280,000 compounds, 0.61% hits; in the data active means inhibition mostly above about 24%, no sharp cut-off; inactive means mostly below about 32%
# PolyA inhibitor – inhibitors of polyadenylation in S. cerevisiae; S. cerevisiae SKY197-pL101 polyadenylation reporter, beta-gal luminescence; efflux-impaired pdr1/pdr3 knockout yeast; score 100 = 6 SD above DMSO; activity score, % at 12 µM; 300,000 compounds, 0.02% hits;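 active means lowest replicate activity score at least 50, where 100 means six control SD above control mean; inconclusive means lowest score under 50 but half or more replicates reach 50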;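 further: yeast exposed to compound for 9 h at 30 °C; higher score means more reporter readthrough which indicates perturbed polyadenylation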
# Efflux pump mplx – antifungal efflux pump inhibition, Nile Red retention; S. cerevisiae Candida pump triplex; inhibition, % at 10 µM; 330,000 compounds, 0.44% hits;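 active means plate passing quality check with inhibition over a set limit, or well fluorescence over plate mean plus 4 SD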;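 further: Nile Red retained in pooled yeast measured as flow cytometry median fluorescence; higher means more Nile Red kept so more efflux inhibition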
# Yeast cmpd fluor – flagged as fluorescent in efflux inhibitor counter-screen | S. cerevisiae AD/pABC3, compound fluorescence, flow cytometry | shares compounds with Efflux pump mplx | fluorescence ratio to DMSO, % at 10 µM | AID 588517 | 1,700 compounds, 4% hits;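 active means fluorescence ratio to DMSO above its plate's cutoff, the plate mean ratio plus 5 SD, cut at about 210% in these data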;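 further: unstained yeast with no Nile Red so the signal is compound autofluorescence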
# Mdr1 pump inh – blocks the Candida albicans Mdr1 efflux pump in yeast. shares compounds with Efflux pump mplx. S. cerevisiae AD/CaMDR1, Nile Red efflux, flow cytometry. inhibition, % at 10 µM. 1,700 compounds, 1% hits; in the data active means inhibition above about 26%;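 further: higher means more Nile Red retained so more efflux inhibition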
# CaCdr2 efflux inh – inhibitors of Candida albicans Cdr2 efflux pump | Nile Red retention ratio vs DMSO, % at 10 µM | S. cerevisiae AD/CaCDR2, Nile Red retention, flow cytometry | shares compounds with Efflux pump mplx | 1,700 compounds, 4% hits; in the data active means Nile Red retention ratio vs DMSO above about 190%;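 further: higher ratio means more blocking of Cdr2 efflux of the dye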
# Cdr1 pump inh – blocks the Candida albicans Cdr1 efflux pump in yeast. 1,700 compounds, 1% hits. S. cerevisiae AD/CaCDR1, Nile Red efflux, flow cytometry. inhibition, % at 10 µM. shares compounds with Efflux pump mplx. AID 588522;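 active means inhibition above the screen-wide mean plus twice its standard deviation, cut at about 32% in these data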
# Numbers stand for hits; – = inactive; ? = inconclusive; · = no result given.
SMILES,HDAC3 inhib,GASC-1 inh,NALP3 yeast inh,NALP1 inh,PolyA inhibitor,Efflux pump mplx,Yeast cmpd fluor,Mdr1 pump inh,CaCdr2 efflux inh,Cdr1 pump inh
O=C(O)C1C2CC3C(OC(=O)C31)C2Cl (centres undefined),–,–,–,–,–,6.5,–,–,–,–
CCc1sc(C(=O)Nc2ncccc2C)cc1C,–,–,–,–,–,–,·,·,·,·
O=C(CN(c1cccc(C(F)(F)F)c1)S(=O)(=O)c1ccccc1)N1CCOCC1,–,–,–,–,–,–,·,·,·,·
COc1ccc(CC(=O)Nc2ccc(-c3cn4ccccc4n3)cc2)cc1,–,–,–,–,–,–,·,·,·,·
COc1ccc(Cn2cc3c(-c4ccc(F)cc4)nnc-3c3cc(OC)c(OC)cc32)cc1,?,–,–,–,·,–,·,·,·,·
Cc1ccc(S(=O)(=O)N2CCC(C(=O)N3CC(C)OC(C)C3)CC2)cc1 (centres undefined),–,–,–,–,–,–,·,·,·,·
O=C(N/N=C/c1cccc(F)c1)c1c(O)c2ccccc2[nH]c1=O,–,–,·,–,?,–,·,·,·,·
OCCN=C1CCCc2c1[nH]c1ccc(Cl)cc21,–,–,–,–,–,0.6,–,–,–,–
O=C(C1CC1)N1CCc2cc(Br)cc(S(=O)(=O)NCc3ccccn3)c21,–,–,–,–,–,–,·,·,·,·
CC(C)CCNC(=O)CCSCCC(=O)NCCC(C)C,–,–,–,–,–,8.9,–,–,–,–
Nc1ccccc1-c1nc2ccccc2[nH]c1=O,–,–,–,–,–,–,·,·,·,·
CC(=O)NCCOc1nc(N2CCCCC2)nc(N2CCCCC2)n1,–,–,–,–,–,–,·,·,·,·
O=C1N[C@@H](Cc2ccccc2)C(=O)N2[C@H]1C[C@]1([C@]34C[C@H]5C(=O)N[C@@H](Cc6ccccc6)C(=O)N5[C@H]3N(S(=O)(=O)c3ccccc3)c3ccccc34)c3ccccc3N(S(=O)(=O)c3ccccc3)[C@H]21,–,–,–,·,–,0.8,–,–,–,–
C=CCn1c(SCc2cc(=O)n3ccsc3n2)nc2ccccc2c1=O,–,–,–,–,–,0.5,–,–,–,–
CC(C)NC(=O)C(C)Oc1ccc(S(=O)(=O)NCc2ccc3c(c2)OCO3)cc1 (centres undefined),–,–,–,–,–,–,·,·,·,·
CCCOc1ccc(/C=c2\sc3nc(-c4ccco4)nn3c2=O)cc1OCC,–,–,–,–,–,–,–,–,–,–
O=C1COc2ccc(C(=O)COC(=O)c3ccc([N+](=O)[O-])cc3Cl)cc2N1,·,·,–,·,·,·,·,·,·,·
CCC(C)C(NC(=O)OC(C)(C)C)C(=O)NC(C(=O)NC(C)C(N)=O)C(C)C (centres undefined),–,–,–,–,–,–,·,·,·,·
COc1c(C)cc(Br)cc1C(=O)Nc1ccccc1N1CCN(C(=O)c2ccccc2)CC1,–,–,–,–,–,1.0,–,–,–,–
CCS(=O)(=O)N1CCN(S(=O)(=O)c2ccc(S(=O)(=O)NC3CC3)cc2)CC1,–,–,–,–,–,–,·,·,·,·
Cc1[nH]c2ccccc2c1C(=O)C(C)OC(=O)c1ccc([N+](=O)[O-])o1 (centres undefined),–,–,–,–,–,0.4,–,–,–,–
N#CC(C#N)=C1C=C2C=C(N3CCOCC3)CCC2CC1 (centres undefined),·,–,·,–,–,·,–,–,205.7,–
CCN(CC)c1ccc2cc(-c3nc(-c4ccc(OC)cc4)cs3)c(=O)oc2c1,–,·,–,–,·,6.0,640,–,732,–
COc1ccc(C2(CNC(=O)c3ccc(C)cc3)CCOCC2)cc1,–,–,–,–,–,–,·,·,·,·
O=C(COC(=O)c1ccc2c(c1)OCO2)Nc1ccccc1,–,–,–,–,–,–,·,·,·,·
SMILES,HDAC3 inhib,GASC-1 inh,NALP3 yeast inh,NALP1 inh,PolyA inhibitor,Efflux pump mplx,Yeast cmpd fluor,Mdr1 pump inh,CaCdr2 efflux inh,Cdr1 pump inh
COc1ccc(OC)c(NC(=O)CSc2nc3ccccc3c(=O)n2CCNC(C)=O)c1,–,–,–,–,–,0.6,–,–,–,–
O=C(NC1CCCc2c1cnn2-c1ccc(F)cc1F)c1ccccn1 (centres undefined),–,–,–,–,–,–,·,·,·,·
Cn1ccc(C(=O)OCC(=O)Nc2ccccc2Cl)n1,·,–,–,–,–,·,·,·,·,·
Cc1cccc(NC(=O)CSc2nc3ccc(N4C(=O)c5ccccc5C4=O)cc3s2)c1C,–,–,–,–,–,–,·,·,·,·
CN(C)CCNC(=S)Nc1ccc(F)c(F)c1F,–,–,–,–,–,–,·,·,·,·
Cc1ccc(S(=O)(=O)N(CC(=O)N/N=C/c2cccc3c2OCCO3)c2ccccc2F)cc1,–,–,–,–,–,0.5,–,–,–,–
COc1ccc(-c2nc3ccccc3c(=O)n2CC(C)C)cc1,–,–,–,–,–,–,·,·,·,·
COc1ccc(/C=C/C(=O)Nc2cc(=O)n(C)c(=O)n2C)cc1,–,–,–,–,–,15.2,–,–,–,–
CCN(Cc1ccccc1)C(=O)C1CCN(Cc2ccc(SC)cc2)CC1,–,–,–,–,–,–,·,·,·,·
Cc1cccc(C)c1NC(=O)COC(=O)CCc1ccc(S(=O)(=O)N2CCCCC2)cc1,–,–,–,–,–,19,–,–,–,–
COc1ccc(C(=O)CN2C(=O)NC3(CCCCCC3)C2=O)cc1,–,–,–,–,–,6.2,–,–,–,–
Cn1cc([N+](=O)[O-])c(C(=O)Nc2ccn(C34CC5CC(CC(C5)C3)C4)n2)n1,–,–,–,–,–,16.4,–,–,–,–
O=C1CCN(Cc2ccccc2)S(=O)(=O)c2ccccc21,–,–,–,–,–,–,·,·,·,·
CC1=C(C)CC(C(=O)Nc2cccc([N+](=O)[O-])c2)C(C(=O)O)C1 (centres undefined),–,–,–,–,–,35,–,–,–,–
N#CC(C#N)=C1C=C2C=C(N3CCCCCC3)CCC2CC1 (centres undefined),·,–,·,–,–,·,258.5,–,271.3,–
COc1ccc(CCC(=O)NNC(=O)Cn2nc(C)cc2C)cc1,–,–,–,–,–,5.5,–,–,–,–
CCOc1ccc(S(=O)(=O)N2CCN(C(=O)c3ccncc3)CC2)cc1,–,–,–,–,–,7.4,–,–,–,–
O=C(COc1ccc(Br)cc1)Nc1ccc(C(=O)Nc2ccccc2C(=O)O)cc1,–,–,–,–,–,1.2,–,–,–,–
